About 15 (0.8%) of roughly 2,000 compounds showed an effect of 50% or more. What follows is part of a selection rich in strong results, with near analogues and random picks from the rest. Where a SMILES comes first, the peptide text is derived from it. [ ]: non-standard residue; d: D form. pGlu = O=C1CC[C@@H](C(=O)O)N1; Thz = O=C(O)[C@@H]1CSCN1
System: Balamuthia mandrillaris (ATCC PRA-291) trophozoites, axenic culture
Assay: primary screen, percent inhibition; higher = more effect of the substance;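 note: 0% = vehicle wells and 100% = lysate wells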
Settings: 20 µM
Description: Screening of a clinically approved library of compounds, compiled by the Small Molecule Discovery Center (SMDC) at the UCSF, was completed at 20 µM in 0.2% DMSO. All 2,177 drugs in the library were stored as 10 mM stocks dissolved in 100% DMSO (Sigma-Aldrich) at −20°C. B. mandrillaris amoebae were resuspended in axenic medium and distributed into opaque 384-well plates (Corning) at a density of 3,000 amoebae per well using a BioMek NX liquid handler. Negative-control wells were treated with vehicle only (0.2% DMSO in axenic medium), and positive-control wells simulating total destruction of amoebae were seeded with amoeba lysate generated by 3 consecutive freeze-thaw cycles. Following 72 h of incubation, 30 µl of CellTiter Glo reagent (CTG; Promega) was added to each well. The luminescence was measured with a Promega GloMax-Multi+ plate reader at 2, 4, and 8 h after CTG addition. […] The B-score, representing a plate-based statistical approach for correcting row, column, and edge effects, was also calculated for each compound in the library (75).

Compound	% Inhibition
Cc1c(NC(C)C)c(=O)n(-c2ccccc2)n1C	-7.04%
CC(C)C[C@H](NC(=O)[C@@H](Cc1c[nH]c2ccccc12)NC(=O)[C@H](Cc1ccc(O)cc1)NC(=O)[C@H](CO)NC(=O)[C@H](Cc1c[nH]c2ccccc12)NC(=O)[C@H](Cc1c[nH]cn1)NC(=O)[C@@H]1CCC(=O)N1)C(=O)N[C@@H](CCCN=C(N)N)C(=O)N1CCC[C@H]1C(=O)NCC(N)=O	9.31%
CC(=O)OCC(=O)[C@@]1(O)CCC2C3CCC4=CC(=O)CC[C@]4(C)[C@@]3(F)[C@@H](O)C[C@@]21C (some centres unmarked)	12.2%
CCC(=O)O[C@H]1[C@H](O[C@@H]2[C@@H](C)[C@H](O[C@H]3C[C@@](C)(OC)[C@@H](O)[C@H](C)O3)[C@@H](C)C(=O)O[C@H](CC)[C@@](C)(O)[C@H](O)[C@@H](C)C(=O)[C@H](C)C[C@@]2(C)O)O[C@H](C)C[C@@H]1N(C)C	4.56%
C1N2CN3CN1CN(C2)C3	25.9%
COC(=O)C1[C@H]2C[C@H]3c4[nH]c5ccccc5c4CCN3C[C@@H]2CC[C@@H]1O (some centres unmarked)	22.5%
O=C1NCCN1CCN1CCC(c2cn(-c3ccc(F)cc3)c3ccc(Cl)cc23)CC1	23.8%
COc1cc2ncnc(Nc3ccc(F)c(Cl)c3)c2cc1OCCCN1CCOCC1 [756745-L3]	-9.92%
Clc1ccc(CSC(Cn2ccnc2)c2ccc(Cl)cc2Cl)cc1 (centres unmarked)	15.3%
O=c1[nH]c(=O)n([C@H]2C[C@H](O)[C@@H](CO)O2)cc1F	4.91%
CN(C)CCC=C1c2ccccc2C=Cc2ccccc21	23.3%
CCN(CC)CCNC(=O)c1c(C)[nH]c(/C=C2\C(=O)Nc3ccc(F)cc32)c1C	6.48%
CCC(COC(=O)c1cc(OC)c(OC)c(OC)c1)(c1ccccc1)N(C)C (centres unmarked)	17.5%
CN(C)c1ccc2nc3ccc(=[N+](C)C)cc-3sc2c1	35.9%
C=CCC1(C(C)CCC)C(=O)NC(=O)NC1=O (centres unmarked)	11.2%
Nc1c(Br)cc(Br)cc1CNC1CCC(O)CC1 (centres unmarked)	20.4%
O=C(O)P(=O)(O)O	19.1%
CCCCC1=NC2(CCCC2)C(=O)N1Cc1ccc(-c2ccccc2-c2nn[nH]n2)cc1	14.7%
COc1ccc2[nH]c(S(=O)Cc3ncc(C)c(OC)c3C)nc2c1 (stereo not drawn) [255785-L6]	24.6%
COc1ccc2c3c1O[C@H]1[C@@H](O)C=C[C@H]4[C@@H](C2)N(C)CC[C@@]341	10.8%
C[C@@H]1O[C@@H](O[C@H]2C[C@@H](O)[C@]3(CO)[C@H]4[C@H](O)C[C@]5(C)[C@@H](C6=CC(=O)OC6)CC[C@]5(O)[C@@H]4CC[C@]3(O)C2)[C@H](O)[C@H](O)[C@H]1O	10.8%
CN1C(C(=O)Nc2ccccn2)=C(O)c2ccccc2S1(=O)=O	6.97%
C[C@@H]1CC[C@H]2[C@@H](C)C(O)O[C@@H]3O[C@@]4(C)CC[C@@H]1[C@]32OO4 (some centres unmarked)	56.5%
O=C1CC[C@@H](C(=O)N2CSC[C@H]2C(=O)O)N1 ([pGlu]-[Thz]-OH)	16.6%
O=c1c2ccccc2[se]n1-c1ccccc1	19.3%

Compound	% Inhibition
C[C@H]1[C@@H](OC(=O)CCC(=O)O)O[C@@H]2O[C@]3(C)CC[C@H]4[C@H](C)CC[C@@H]1[C@@]24OO3	52.3%
CC(=O)OCC(=O)[C@@]1(O)CCC2C3CCC4=CC(=O)C=C[C@]4(C)[C@@]3(F)[C@@H](O)C[C@@]21C (some centres unmarked)	15.9%
CC(=O)Nc1c(I)c(C(=O)N[C@H]2C(O)O[C@H](CO)[C@@H](O)[C@@H]2O)c(I)c(N(C)C(C)=O)c1I (some centres unmarked)	8.04%
O=C(O)c1ccccc1-c1c2cc(I)c(=O)c(I)c-2oc2c(I)c(O)c(I)cc12	66.4%
C=CCCCCCCCCC(=O)O [735790-L3]	30.5%
CN1C2C[C@@H](OC(=O)[C@H](CO)c3ccccc3)CC1[C@@H]1O[C@H]21	0.52%
OCCN1CCN(CCCN2c3ccccc3Sc3ccc(Cl)cc32)CC1	33.5%
Cc1oncc1C(=O)Nc1ccc(C(F)(F)F)cc1	15%
OC[C@H]1O[C@H](O[C@H]2[C@H](O)[C@@H](O)[C@H](O)O[C@@H]2CO)[C@H](O)[C@@H](O)[C@@H]1O	17.5%
Cc1cccc(C)c1NC1=NCCCS1	8.96%
O=S(=O)(O)CCSSCCS(=O)(=O)O	37.4%
CCCCCCOC(=O)/N=C(\N)c1ccc(NCc2nc3cc(C(=O)N(CCC(=O)OCC)c4ccccn4)ccc3n2C)cc1 [756753-L2]	20.4%
C[C@@H]1CC[C@H]2[C@@H](C)C(=O)O[C@@H]3O[C@@]4(C)CC[C@@H]1[C@]32OO4	54.5%
CC(=O)OCC(COC(C)=O)OC(C)=O	-1.82%
CC[C@@H](C(=O)[C@@H](C)[C@@H](O)[C@H](C)[C@@H]1O[C@@H]([C@@H](CC)C(=O)O)CC[C@@H]1C)[C@H]1OC2(C=C[C@@H](O)[C@]3(CC[C@@](C)([C@H]4CC[C@](O)(CC)[C@H](C)O4)O3)O2)[C@H](C)C[C@@H]1C (some centres unmarked)	19.1%
CC(C)(C)NC[C@H](O)COc1nsnc1N1CCOCC1	-3.01%
O=C(O)CCCCC1CCSS1 (centres unmarked)	21.9%
O=C(Nc1ccccc1)OCC(CN1CCCCC1)OC(=O)Nc1ccccc1 (centres unmarked)	9.34%
CCN(CC)C(=O)C1(c2ccccc2)CC1CN (centres unmarked)	21.4%
C[C@H]1[C@H](OC(=O)CCC(=O)O)O[C@@H]2O[C@@]3(C)CC[C@H]4[C@H](C)CC[C@@H]1[C@@]24OO3	56.1%
C=CCNc1nc(NCC=C)nc(N2CCN(C(c3ccc(F)cc3)c3ccc(F)cc3)CC2)n1	13.4%
Cc1ncc([N+](=O)[O-])n1CC(C)O (centres unmarked)	35.8%
O=C(O)C[C@H](O)C[C@H](O)/C=C/c1c(C2CC2)nc2ccccc2c1-c1ccc(F)cc1	15.5%
CCN(CC)C(C)CN1c2ccccc2Sc2ccccc21 (centres unmarked)	8.27%
CC[N+](CC)(CC(=O)Nc1c(C)cccc1C)Cc1ccccc1	14%

Reference: paper PMC6212833
